Test systems include HCT-15 colon; HT29 colon; SNB-75 CNS; SNB-19 CNS; U251 CNS; PC-3 prostate; SK-MEL-5 melanoma; UACC-62 melanoma; LOX IMVI melanoma; SK-MEL-28 melanoma; SK-MEL-2 melanoma; EKVX NSCLC; SN12C renal; UO-31 renal; TK-10 renal; ACHN renal; A498 renal; CCRF-CEM leukemia; MOLT-4 leukemia; SR leukemia.
Assay in all cases: NCI-60 one-dose screen, 48 h (100 = growth as untreated, 0 = no growth, -100 = all killed)
Holding throughout (conditions): 10 µM unless noted

Experimental findings from PubChem BioAssay (NCI) are described below.

Compounds without any hit were thinned out: in the full panel of roughly 83,000, 20% have a hit.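 In brief: 96-well plates, 48 h treatment, single concentration, percent growth endpoint.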 Unmarked numbers belong to inactive results. Activity calls are given as the source filed them. How the source made its calls: active means growth percent below 10; inactive means the rest.

Regarding `CCC1=C[C@H]2CN(CCc3c([nH]c4ccccc34)[C@@](C(=O)OC)(c3cc4c(cc3OC)N(C)[C@H]3[C@@](O)(C(=O)OC)[C@H](OC(C)=O)[C@]5(CC)[C@@H]6C[C@@H]6CN6CC[C@]43[C@@H]65)C2)C1`, the growth with HCT-15 colon was 7.44% (active); in the test with HT29 colon it was -18.4% (active); in the test on SNB-75 CNS, -3.68% (active); in the test with SNB-19 CNS, 21.1%; with U251 CNS, 13%; in the test on PC-3 prostate, 29.4%. Also, the growth with SK-MEL-5 melanoma was -25.5% (active); in the test with UACC-62 melanoma, 17%; in the test with LOX IMVI melanoma it was 17%; in the test with SK-MEL-28 melanoma it was 58.5%; in the test with SK-MEL-2 melanoma it was 13.2%; with EKVX NSCLC, 35.5%. The growth is 30.1% with SN12C renal; 14.7% in the test on UO-31 renal; 28.9% in the test on TK-10 renal; 19.1% in the test with ACHN renal; -15.2% (active) in the test on A498 renal; -5.97% (active) with CCRF-CEM leukemia. The results for the growth in the test with MOLT-4 leukemia and in the test with SR leukemia were 4.19% (active) and -9.46% (active), respectively.
In the case of `Cc1cc(O)cc(O)c1N=NC1=NCCS1`, the growth is 102% with HCT-15 colon; 95.7% in the test on HT29 colon; 81.7% in the test with SNB-75 CNS; 107% with SNB-19 CNS; 105% in the test on U251 CNS; 107% in the test with PC-3 prostate. Also, the growth was 111% with SK-MEL-5 melanoma; 99.5% in the test on UACC-62 melanoma; 97.2% in the test with LOX IMVI melanoma; 98.5% with SK-MEL-28 melanoma; 98.3% in the test on SK-MEL-2 melanoma; 96.5% in the test with EKVX NSCLC. For the same compound, the growth in the test on SN12C renal is 109%; in the test with UO-31 renal, 89.9%; in the test on TK-10 renal it was 135%; with ACHN renal, 97.3%; in the test with A498 renal, -6.58% (active); in the test with CCRF-CEM leukemia, 101%. Besides, the growth is 94.1% in the test with MOLT-4 leukemia and 97.1% in the test with SR leukemia.
Consider `C=CCn1c(SCC(=O)Nc2ccc(C(=O)/C=C/c3cc(OC)c(OC)c(OC)c3)cc2)nnc1-c1ccccc1`, for which the growth was 61.1% in the test with HCT-15 colon; 49.1% in the test on HT29 colon; 95.2% with SNB-75 CNS; 86% with SNB-19 CNS; 64.4% with U251 CNS; 94.1% in the test with PC-3 prostate. Besides, the growth with SK-MEL-5 melanoma is 77.3%; in the test with UACC-62 melanoma it was 84.6%; in the test on LOX IMVI melanoma it was 68.7%; in the test with SK-MEL-28 melanoma it was 110%; with SK-MEL-2 melanoma, 101%; in the test with EKVX NSCLC, 95.8%. Moreover, the growth was 93.1% with SN12C renal; 78.3% with UO-31 renal; 108% with TK-10 renal; 103% in the test with ACHN renal; 87.5% with A498 renal; 57.1% with CCRF-CEM leukemia. Further, the values for the growth in the test with MOLT-4 leukemia and in the test on SR leukemia were 76.9% and 32.5%, respectively.
`Cc1cccc(C)c1NCc1nnc(-c2ccc(O)cc2)o1`: the growth is 97.7% with HCT-15 colon; 106% in the test on HT29 colon; 77.8% with SNB-75 CNS; 108% in the test with SNB-19 CNS; 105% in the test on U251 CNS; 95.1% in the test with PC-3 prostate. Also, the growth in the test on SK-MEL-5 melanoma was 101%; with UACC-62 melanoma it was 100%; in the test on LOX IMVI melanoma it was 96.8%; in the test with SK-MEL-28 melanoma it was 102%; with SK-MEL-2 melanoma, 104%; with EKVX NSCLC, 90.6%. In addition, the growth in the test on SN12C renal was 102%; in the test with UO-31 renal it was 85.5%; in the test with TK-10 renal, 104%; in the test on ACHN renal, 98.6%; in the test on A498 renal, 107%; with CCRF-CEM leukemia it was 94.8%. For the same compound, the values for the growth in the test with MOLT-4 leukemia and in the test on SR leukemia were 108% and 119%, respectively.
Turning to `CC(=O)O[C@@H]1C[C@]2(C)[C@H]3[C@H](O)C[C@@H]4C5=CC(C)(C)CC[C@]5(C)CC[C@@]4(C)[C@]3(C)CC[C@H]2C(C)(C)[C@H]1O`, the growth was 100% in the test with HCT-15 colon; 97.8% with HT29 colon; 91.6% with SNB-75 CNS; 104% with SNB-19 CNS; 97.6% in the test with U251 CNS; 84.9% in the test on PC-3 prostate. The growth in the test with SK-MEL-5 melanoma is 114%; in the test on UACC-62 melanoma, 97.4%; in the test with LOX IMVI melanoma, 98.7%; in the test with SK-MEL-28 melanoma, 106%; in the test on SK-MEL-2 melanoma it was 107%; with EKVX NSCLC, 96.5%. In addition, the growth was 99.9% in the test with SN12C renal; 84.1% with UO-31 renal; 104% in the test on TK-10 renal; 102% in the test with ACHN renal; 119% with A498 renal; 106% in the test with CCRF-CEM leukemia. Also, the growth in the test with MOLT-4 leukemia and in the test with SR leukemia was 87.1% each time.
On to `COc1cc(C(=O)Nc2cc(O)c(C/C=C(\C)CCC=C(C)C)c(O)c2)cc2c1O[C@]1(C)CC[C@@H](O)C(C)(C)[C@H]1C2`, for which the growth was 1.55% (active) in the test on HCT-15 colon; -25.5% (active) with HT29 colon; 20.2% with SNB-75 CNS; 32.2% with SNB-19 CNS; 6.63% (active) with U251 CNS; 18.1% in the test with PC-3 prostate. Also, the growth with SK-MEL-5 melanoma is -39.6% (active); with UACC-62 melanoma, 0.641% (active); in the test on LOX IMVI melanoma, -33.8% (active); in the test on SK-MEL-28 melanoma, 25.8%; in the test with SK-MEL-2 melanoma, 5.69% (active); in the test on EKVX NSCLC, 31.7%. Besides, the growth in the test with SN12C renal was 26.5%; in the test with UO-31 renal it was -31.9% (active); with TK-10 renal it was 40.9%; in the test with ACHN renal, 18.5%; in the test on A498 renal, -25.7% (active); with CCRF-CEM leukemia, 7.08% (active). Further, the growth was -2.24% (active) in the test with MOLT-4 leukemia and 1.41% (active) with SR leukemia.
Regarding `CCCCCCC/C=C/[C@H]1O[C@]23C(=O)C[C@@]4(C[C@@H](OC5OC(CO)C(O)C(O)C5O)C[C@@H]4[C@H]2C=C1C)OC3=O` (stereo not given in full), the growth was -5.27% (active) in the test on HCT-15 colon; 0.865% (active) with HT29 colon; 70.6% in the test with SNB-75 CNS; 21.2% in the test on SNB-19 CNS; -2.96% (active) with U251 CNS; 21% with PC-3 prostate. The growth in the test on SK-MEL-5 melanoma is 8.74% (active); in the test on UACC-62 melanoma, 14.2%; in the test with LOX IMVI melanoma, -67.7% (active); in the test on SK-MEL-28 melanoma it was -5.61% (active); in the test with SK-MEL-2 melanoma, -9.46% (active); in the test on EKVX NSCLC it was 86.9%. The growth is 26.7% in the test on SN12C renal; 3.36% (active) with UO-31 renal; 35.8% with TK-10 renal; 4.9% (active) in the test on ACHN renal; 70.1% in the test with A498 renal; 19% in the test on CCRF-CEM leukemia. For the same compound, the values for the growth in the test with MOLT-4 leukemia and in the test on SR leukemia were 8.32% (active) and 6.22% (active), respectively.
With `O=C(Nc1nc(-c2ccccc2Cl)cs1)c1cc(-c2ccc(Br)cc2)nc2ccccc12`, the growth in the test on HCT-15 colon was 61.6%; in the test on HT29 colon it was 37.4%; in the test on SNB-75 CNS, 96.8%; with SNB-19 CNS, 71%; in the test with U251 CNS it was 46.1%; with PC-3 prostate it was 43.1%. Also, the growth in the test with SK-MEL-5 melanoma was 27.9%; in the test with UACC-62 melanoma, 48.8%; with LOX IMVI melanoma, 50%; in the test with SK-MEL-28 melanoma, 80.3%; with SK-MEL-2 melanoma, 26.6%; with EKVX NSCLC, 35.6%. Further, the growth in the test on SN12C renal is 69.9%; with UO-31 renal it was 42%; in the test with TK-10 renal, 49.4%; with ACHN renal, 49.7%; with A498 renal, 22.6%; in the test with CCRF-CEM leukemia it was 44.9%. Besides, the growth was 37.2% in the test with MOLT-4 leukemia and 53% in the test on SR leukemia.
